Compounds with a hit are over-represented: about 0.63% of the library has one in this group of screens.
TCR activator: T cell receptor activation; primary human leukocytes, anti-CD3, IL-2 HTRF, 48 h; Potency, µM (titrated, usually from 9.22 µM), for the others: top-dose activation of IL-2 secretion, most hits filed as activators; 330,000 tested, under 10 active; AID 504894; active = well fitted activation curve with a large enough effect; inconclusive = small, poorly fitted or top-dose-only effect, or another doubt; inactive = no such curve, though single readings can be large or run the other way; note: % of control where 0% means no effect
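Using a-CD3 beads without co-stimulation, primary human leukocytes were exposed to compounds for 48 hr. An HTRF IL-2 kit measured the cytokine, with europium-to-d2 energy transfer producing emission at 665nm upon 320nm excitation.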
gsp antag: antagonists of gsp mutant (McCune-Albright syndrome) | gsp-mutant cells, cAMP HTRF, 30 min | Potency, µM (doses to about 76.9 µM), for inactives: top-dose activity change, negative = inhibition, hits mostly inhibitors | 0.4% of 340,000 active; calls by dose curve; cell line not stated here;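 note: intracellular cAMP measured with PDE inhibitor Ro 20-1724 present during compound exposure; potency is the fitted concentration of half-maximal effect; % is set by controls: 0 for no effect and ±100 for the full control effect; nearly all actives have a fitted effect of over 65% in size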
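HTRF cAMP measurement after 30 min RT detection following 30 min, 37C compound treatment alongside […] (added as 300 uM solution) in G418-selected cells seeded at 2000/well and grown 16–24 h.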
TSHR antag: human thyrotropin receptor antagonism; P16473; TSHR-expressing cells, TSH-stimulated cAMP HTRF, 2 h; stronger effect = lower value; activity change, negative = inhibition, % at 11.5 µM; 0.2% of 330,000 active; AID 504810;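 active = activity change below a set negative limit, meaning inhibition stronger than a set level, cut at about -70% in these data; inconclusive = activity change between two set negative limits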; note: % is set by controls: 0 for no effect and ±100 for the full control effect
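Freshly harvested TSHR cells receive pin-tooled compound, then EC80 TSH at 4nM final. After 2 hours at 37 deg C, antibody in lysis buffer and cAMP-d2 are added; 30 minutes at ambient temperature precede the HTRF read.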
Pin1 inhibitor: human Pin1 inhibition; Pin1 FP peptide displacement, HiFluor488, 10 min; Potency, µM (doses to about 115 µM), without a hit: top-dose activity, negative = inhibition, hits mostly inhibitors; 0.009% of 390,000 active; AID 504891; active = well fitted inhibition curve with a large enough effect in the polarisation, with a control signal flat, not every such curve was filed as active; inconclusive = small, poorly fitted or top-dose-only effect, or effect the other way, or a change in a side signal; inactive = no such curve, though single readings can be large or run the other way; the % refers to the polarisation; note: potency is the fitted concentration of half-maximal effect; % is set by controls: 0 for no effect and ±100 for the full control effect
Target sequence (Q13526 whole entry, looked up): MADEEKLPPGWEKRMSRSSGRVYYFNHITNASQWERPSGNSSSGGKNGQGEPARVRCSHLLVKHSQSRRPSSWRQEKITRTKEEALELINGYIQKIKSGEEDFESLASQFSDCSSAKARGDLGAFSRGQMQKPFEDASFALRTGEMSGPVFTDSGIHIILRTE
gsp ag: activates gsp, the McCune-Albright syndrome mutation. 0.13% of 340,000 active. gsp mutant cells, cAMP HTRF, 30 min. Potency, µM (titrated, usually from 76.9 µM), inactives show top-dose activation (cAMP increase), actives largely listed as activators; active = well fitted activation curve with a large enough effect; inconclusive = small, poorly fitted or top-dose-only effect, or another doubt; inactive = no such curve, though single readings can be large or run the other way; cell line not stated here;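 note: phosphodiesterase inhibitor Ro 20-1724 added with compounds to block cAMP breakdown; potency is the fitted concentration of half-maximal effect; nearly all actives have a fitted effect of over 60% in size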
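Cells stably selected in G418 were plated at 2000/well, grown 16-24 hr, then given compounds in DMSO with the PDE inhibitor […] (300 uM solution added) for 30 min at 37C; cAMP was read by HTRF.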
The depositor's hits bear a star; u = inconclusive; x = no result given; [ ] = another dose, or the depositor's remark.

SMILES	TCR activator	gsp antag	TSHR antag	Pin1 inhibitor	gsp ag
O=C1C=CC(=O)c2c(O)c(N3CCN(CCO)CC3)c(Cl)c(O)c21	6.2%	u	x	u	27.6%
CCC1CN(C(=O)N2CCC(C(=O)NCCN(CC)CC)CC2)c2ccccc2O1 (centres undefined)	x	x	x	8.3%	x
CCc1ccccc1NS(=O)(=O)c1ccc(OC)c2ncccc12	-0.5%	28.2µM*	-0.1	5.6%	0.2%
O=C(CCSc1ccccc1)Nc1ccccc1C(=O)N1CCCC1	7.3%[46.1 µM]	11.0%	-14.4	1.4%	-2.8%[15.4 µM]
COc1ccc(OC)c(C2CC(=O)c3c([nH]c(C(=O)OCC4CCCO4)c3C)C2)c1 (centres undefined)	-4.3%	39.8µM*	-9.3	16.0%	-46.9%
O=C(O)c1ccccc1NC(=O)c1ccccc1Nc1ccccc1	5.7%	31.6µM*	u	u	-7.8%
COc1cccc(N2CCN(c3ncnc4c3[nH]c3ccc(F)cc34)CC2C)c1 (centres undefined)	7.3%	3.55µM*	-105.2*	3.6%	-17.1%
COc1nc(-c2ccccc2)c2cc(Br)ccc2n1	5.6%	2.6%	x	0.2%	12.6µM*
Cc1ccc(NS(=O)(=O)c2c(C(=O)N3CCCCCC3)c(C)n(C)c2C)c(C)c1	1.3%	-0.3%	-3.3	-15.3%	u
Cc1cc(Cl)ccc1OC(C)C(=O)Nc1ccc(C(=O)Nc2ccccc2C(=O)O)cc1 (centres undefined)	-4.0%	31.6µM*	u	x	4.6%
COc1ccc(C2CC(=O)Oc3c(C(CCN4CCN(c5ccccc5)CC4)c4ccc(N(C)C)cc4)c(OC)cc(OC)c32)cc1 (centres undefined)	2.4%	1.0%	2.1	-4.7%	x
O=C(CN1C(=O)/C(=C\c2cccc(Br)c2)Oc2ccccc21)NCCCN1CCOCC1	-6.7%	8.5%	13.3	-2.5%	14.8%
O=C(NCCO)Nc1ccc2nc(-c3ccco3)c(-c3ccco3)nc2c1	x	x	36.3	x	x
CCCC[C@@H]1C=C(C(=O)O)[C@H](c2ccc(CC)cc2)N1S(=O)(=O)c1ccc(C)cc1	-6.5%	-2.4%	-1.7	-5.8%	x
O=[N+]([O-])c1ccc(-c2cnc(SC(c3ccccc3)c3ccccc3)[nH]2)cc1	-4.6%[46.1 µM]	35.5µM*	-21.6	70.1%	-5.9%[15.4 µM]
COC(=O)Cc1ccc(NC(=O)c2ccc3c(c2)C(=O)N(Cc2cccnc2)C3=O)cc1	10.7%	-10.6%	-20.6	1.3%	-19.5%
COc1ncccc1C(=O)N1CCCC(C(=O)c2cccc(OC(C)C)c2)C1 (centres undefined)	x	-25.5%	-9.3	-0.7%	-0.3%[15.4 µM]
CC1CCN(Cc2c(C(=O)N/N=C/c3cc(Cl)ccc3O)nnn2-c2nonc2N)CC1	-1.6%	-0.6%	-99.9*	0.0%	7.7%[15.4 µM]
Cc1noc(C)c1CSc1nc2ccccc2nc1NS(=O)(=O)c1ccc(Cl)cc1	7.3%	31.6µM*	u	-16.4%	18.9%
Cn1c(=O)c([N+](=O)[O-])c(Cl)c2ccccc21	-6.6%	28.2µM*	-82.6*	-5.3%	-2.4%[15.4 µM]
CC(=O)c1cccc(NC(=O)c2ccc(-c3ccccc3[N+](=O)[O-])o2)c1	-6.0%[46.1 µM]	44.7µM*	-25.9	0.0%	18.9%[15.4 µM]
CCC(=O)NC1=C(NC(C)c2ccccc2)C(=O)c2ccccc2C1=O (centres undefined)	7.7%	-25.6%	-19.6	0.4%	-13.2%
Cc1ccc(CNC(=O)c2cc3sccc3n2Cc2ccc(F)cc2)cc1	x	x	x	-0.6%	x
CCOC(=O)[C@H]1[C@H]2COc3ccc(Br)cc3[C@H]2N2C(=O)CN(CCc3c[nH]c4ccccc34)C(=O)[C@@]12C	6.4%	-9.6%	x	12.3%	x
CC1CCN(N=Nc2nc3c([nH]2)c(=O)n(C)c(=O)n3C)CC1	2.1%	5.1%	x	-6.9%	12.6µM*
SMILES	TCR activator	gsp antag	TSHR antag	Pin1 inhibitor	gsp ag
CC(=O)c1ccc(N(C(=O)CNC(=O)c2ccco2)C(C(=O)NC2CCCC2)c2ccncc2)cc1 (centres undefined)	0.4%	x	-93.2*	-2.6%	12.3%[15.4 µM]
CO/N=C(/CN1CCCCC1)c1ccc(Cl)cc1	11.0%	6.0%	-2.3	1.0%	27.1%
Cc1ccc(/C=N/NC(=O)c2nnn(-c3nonc3N)c2-c2ccc3c(c2)OCO3)s1	-1.8%	39.8µM*	0.7	33.5%	37.1%
CCOCCCNC(=O)c1ccc2c(c1)ncn2C1CCCC1	-3.5%	-3.9%	-0.2	-3.2%	2.1%
CCn1c(CN2CCCCC2)nc2cc(S(=O)(=O)N3CCCCC3)ccc21	0.4%	11.2µM*	-1.8	1.6%	-2.8%
Cc1cc(-c2cccs2)c2c(N)c(C(=O)c3ccc4c(c3)OCO4)sc2n1	10.5%[46.1 µM]	1.5%	2.3	u	26.6%
O=C1c2ccccc2C(=O)N1CSc1nnnn1-c1ccccc1	-0.6%	-1.3%	-4.9	-5.0%	u
O=[N+]([O-])c1cnc(Sc2ccncn2)s1	6.1%	-2.1%	-89.4*	-5.5%	21.8%
CC1=NN(c2cccc(C(=O)O)c2)C(=O)/C1=C\C=C/c1ccccc1	0.7%	28.2µM*	-44.3	u	-7.2%[15.4 µM]
CCN(CC)c1ncnc2ccc(Br)cc12	-0.3%	1.2%	5.6	-4.4%	17.8µM*
O=C1c2ccccc2C(=O)N1CSc1nnc2c3ccccc3n(CCc3ccccc3)c2n1	12.8%	-7.7%	-2.4	-7.1%	15.9%
Cc1cccc(C(C)C)c1NC(=O)C1CCN(S(=O)(=O)c2ccccc2)CC1	-2.0%	-17.9%	-8.2	4.4%	-7.8%
COc1ccc(C2(C)NC(=O)N(CC(=O)Nc3cccnc3Cl)C2=O)cc1 (centres undefined)	x	22.6%	9.8	2.6%	-5.8%[15.4 µM]
COC(=O)c1c(C)[nH]c(C(=O)C(C)OC(=O)C2CC(=O)N(c3ccc(C)cc3)C2)c1C (centres undefined)	-4.4%	39.8µM*	-22.7	-1.8%	27.8%
O=C1C=CC(=O)c2c(O)c(N3CCN(CCOCCO)CC3)c(Br)c(O)c21	4.2%	25.1µM*	x	u	u
COc1cccc(NC(=O)Cn2c(CCC(=O)O)ccc2-c2ccc(Cl)cc2)c1	3.1%	-13.4%	0.9	1.6%	-5.2%[15.4 µM]
COc1ccc(C(=O)NCc2ccc(Cl)c(Cl)c2)cc1OC	-1.0%[46.1 µM]	-6.2%	28.4	1.8%	2.7%
COc1ccccc1N1CCN(C(=O)CCCN2C(=O)c3cccc4cccc(c34)C2=O)CC1	-0.4%[46.1 µM]	-4.1%	-72.2*	-1.2%	-5.2%
Cc1ccn2c(-c3csc(NCc4ccccc4)n3)c(C)nc2c1	-1.7%[46.1 µM]	39.8µM*	-28.0	1.1%	-39.8%
CCn1c(C)nc2cc(S(=O)(=O)N3CCCCC3)ccc21	-1.0%	-15.8%	21.9	-5.5%	-23.8%
O=C(/C=C/c1ccc(Cl)cc1Cl)NCCSCc1ccccc1	1.9%[46.1 µM]	7.5%	u	-3.8%	1.3%
Cc1cccc(NC(=S)NCCCN2CCOCC2)c1	-3.3%[46.1 µM]	10.4%	9.9	-3.3%	u
CCOC(=O)C(C)Sc1nc(-c2ccco2)cc(C(F)(F)F)c1C#N (centres undefined)	-1.6%	35.5µM*	-17.8	41.5%	-19.5%
O=C(c1cc(-c2ccncc2)nc2ccc(Cl)cc12)N1CCN(Cc2ccc3c(c2)OCO3)CC1	-5.3%	-3.6%	-12.0	-13.1%	25.4%[15.4 µM]
CC(C)CNS(=O)(=O)c1ccc(CCC(=O)NCc2ccco2)cc1	3.1%[46.1 µM]	-3.2%	11.5	-4.6%	-1.5%[15.4 µM]

Screening data (PubChem)
